# Laboratory results taken from PubChem BioAssay AID686978 (National Center for Advancing Translational Sciences (NCATS), 2013).
# In all, about 420,000 compounds went through this assay and about 64,000 (15%) were called active. Inconclusive results (about 27%) are left out. Not all results are given here. Values without a mark were called inactive. Calls come from the whole dose curve; as a rule, active = well fitted inhibition curve with a large enough effect; inconclusive = small, poorly fitted or top-dose-only effect; inactive = flat fitted curve, though single readings scatter.
# Experiment: qHTS for Inhibitors of human tyrosyl-DNA phosphodiesterase 1 (TDP1): qHTS in cells in absence of CPT; note: nearly all actives have a fitted effect of over 55% in size
# Conditions: DT40 Tdp1-/- hTDP1 cells, no CPT, ATP luminescence, 48 h; activity change, negative = growth inhibition: at 46.2 µM (top of the series)
# How it was run: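 Seeded 400 DT40-hTDP1 cells/well (vehicle DMSO, no 20 nM CPT); pinned compounds; ≥48 hr at 37 °C; CellTiter-Glo luminescence as viability measure.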
# % is set by controls: 0 for no effect and ±100 for the full control effect; potency is the fitted concentration of half-maximal effect.
SMILES,"activity change, negative = growth inhibition [%]",Potency
CCCCCc1c(Cc2ccccc2)ncn1CCc1ccccc1OC,–,2.59 µM (active)
O=C(Nc1nnc(-c2ccccc2F)s1)c1ccccc1F,-14.6,–
O=C(CCCOc1ccccc1)NNC(=O)c1ccc(Cl)cc1,5.41,–
COc1ccccc1C(=O)NCCC(=O)NC1=NCCS1,-8.48,–
Cc1nc2nc(C)c(CCC(=O)N3CCN(c4ccccc4)CC3)c(C)n2n1,2.82,–
CCCC(NC(=O)c1ccco1)c1nc2ccccc2[nH]1 (centres undefined),-28.5,–
CCc1nn(CC(=O)NCC(C)c2ccccc2)c(=O)c2cc3occc3n12 (centres undefined),-24.4,–
CSCCC(NC(=O)c1ccco1)C(=O)Nc1cc(C)ccn1 (centres undefined),-5.59,–
O=C1CSC2=NCN(c3ccccc3)CN12,-3.67,–
CCc1nc2sc3c(Cl)ncnc3c2c2c1CCCC2,16.2,–
COc1ccccc1NC(=O)c1ccc(N2CC3CC(C2)c2cccc(=O)n2C3)c(NC(=O)c2cccnc2)c1 (centres undefined),-3.69,–
C=C(C)Cn1c(N2CCCC2)nc2c1c(=O)[nH]c(=O)n2C,-7.42,–
Cc1ccc(NC(=O)c2ccc(Cl)nc2)cc1S(=O)(=O)N1CCOCC1,–,8.2 µM (active)
O=C(O)C1C2C=CC(O2)C1C(=O)Nc1ccccn1 (centres undefined),-28.6,–
COc1ccc(N(CC(=O)N2CCCCCC2)S(=O)(=O)c2ccccc2)cc1,-21.7,–
CCCCC(=O)Nc1nc(C)c(-c2csc(Nc3ccc(Cl)cc3)n2)s1,–,23.1 µM (active)
Cc1nnc(Nc2ccccc2F)s1,-0.0224,–
CCOc1ccc(N2CC(c3nc4ccccc4n3CCOc3ccc(OC)cc3)CC2=O)cc1 (centres undefined),–,23.1 µM (active)
CC1CN(C(=O)CCC(=O)NC2CCN(Cc3ccccc3)CC2)c2ccccc2O1 (centres undefined),4.16,–
COc1ccc2[nH]c(=O)c(CN(Cc3nnnn3CCc3ccccc3)CC3CCCO3)cc2c1 (centres undefined),–,9.2 µM (active)
O=C(NCCc1ccccn1)c1cc(C(=O)C2CCCCC2)c[nH]1,-23.5,–
Nc1ncnc2c1ncn2C1CC(O)C(CO)O1 (centres undefined),–,4.61 µM (active)
CCOCC(=O)NCc1ccc2c(c1)cc(C)n2C,–,inactive
NC(=S)NN=Cc1ccc(OC(=O)COc2cc(Cl)c(Cl)cc2Cl)cn1,–,5.8 µM (active)
CC(CN1CCOCC1)OC(=O)c1ccc(Cl)cc1Cl (centres undefined),-0.492,–
COc1ccc(CC(=O)Nc2sc(Cc3ccccc3)c(C)c2C(N)=O)cc1,-17.9,–
CCN(CC)CCN(C(=O)c1ccc(S(=O)(=O)N2CCOCC2)cc1)c1nc2cc3c(cc2s1)OCCO3,-7.11,–

SMILES,"activity change, negative = growth inhibition [%]",Potency
O=C(NCc1cn2ccsc2n1)Nc1ccc(Cl)cc1,-20.7,–
COc1ccccc1NC(=O)COC(=O)Cc1ccc(S(=O)(=O)N2CCCCC2)s1,4.28,–
Cc1cc2ccccc2n1CCNC(=O)c1ccc(F)cc1,–,18.4 µM (active)
Cc1cc(/C=C2/NC(=O)NC2=O)c(C)n1-c1cccnc1,-0.13,–
Cc1c(C(=O)NCCN(C)C)oc2ccc(S(=O)(=O)N3CCCC3)cc12,-8.67,–
CC(=O)Nc1ccc(NC(=O)CSc2nnc(C3CC3)n2-c2ccccc2)cc1,-15.9,–
COC(=O)c1sccc1N/N=C(\C)c1ccc(F)c(Cl)c1,-16.8,–
CC1CCN(C(=O)CN(c2ccc(Oc3ccccc3)cc2)S(C)(=O)=O)CC1,–,13 µM (active)
O=C(COC(=O)c1ccccc1)Nc1ccccc1Sc1ccccc1,-7.36,–
COC(=O)c1ccccc1NC(=O)CSc1nnnn1C,1.28,–
CCCCCOC(=O)c1ccc(N2C(=O)C3C4C=CC(C4)C3C2=O)cc1 (centres undefined),-27.6,–
CC(C)[C@H](NC(=O)N1CC(=O)Nc2ccccc21)C(=O)N[C@@H](Cc1c[nH]c2ccccc12)C(=O)O,0.876,–
O=C(CSc1n[nH]c(-c2ccccc2)n1)N1CCCCC1,-7.63,–
CCCn1c(C)cc(/C=C(\C#N)C(=O)OCC(=O)N(C)c2c(N)n(Cc3ccccc3)c(=O)[nH]c2=O)c1C,-27.5,–
Cc1cccc[n+]1CC(=O)c1ccccc1,0.748,–
O=C(COc1ccc2ccc(=O)oc2c1)NCC(O)c1ccccc1 (centres undefined),17.9,–
O=C(N[C@@H](Cc1ccccc1)C(=O)OCc1ccccc1)c1nc[nH]c1C(=O)NC1CCNCC1,0.388,–
COc1ccccc1C(c1nnnn1CC1CCCO1)N1CCN(c2ccccc2)CC1 (centres undefined),-0.572,–
CCc1ccc(NC(=O)C(C)OC(=O)/C=C/c2cccc([N+](=O)[O-])c2)cc1 (centres undefined),7.8,–
COc1cccc(CNCCSc2nnnn2C)c1OCc1ccccc1Cl,–,20.6 µM (active)
CCOC(=O)c1cc(OC(=O)c2ccccc2Cl)n(-c2ccccc2)n1,6.19,–
O=S(=O)(c1ccc(F)cc1)n1ccc(-c2cnc(-c3ccccc3)s2)n1,-24.7,–
C/C(CC(O)(/C=N/O)c1ccccc1)=N\O (centres undefined),-2.03,–
Cc1ccc2nc(/C(C#N)=C/c3ccc(-c4ccc(C(=O)OC(C)C)cc4)o3)[nH]c2c1,–,5.17 µM (active)
Cc1ccc(NC(=O)CN(C)C(=O)c2ccc(Cl)c(S(=O)(=O)NCc3ccco3)c2)cc1,11.9,–
CCCCCc1c(-c2ccc(OC)c(OC)c2)ncn1CCc1ccccc1OC,–,2.59 µM (active)
COc1ccc2c(c1)cc1n2CCN=C1NN,-25.9,–
